The source of these data is PubChem BioAssay (Tox21).

Assay [1] is described as follows: qHTS assay to identify small molecule antagonists of the estrogen related receptor (ERR) signaling pathway from Tox21 library - cell viability counter screen (AID 1224834). Further: nearly all actives have a fitted effect of over 30% in size. The procedure, abridged: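 Multiplexed viability counter screen in ERR cells: 17.5 h compound exposure at 37 C, CellTiter-Fluor added, 30 min at 37 C/5% CO2, fluorescence read.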
On the technique in general: qHTS replaces the single test concentration by a dilution series.

In assay [2] the target is Luciferin 4-monooxygenase (Photinus pyralis) (UniProt P08659). The assay can be described thus: qHTS assay to identify small molecule inhibitors of firefly luciferase (AID 1224835). Further: nearly all actives have a fitted effect of over 25% in size. Further: potency means the concentration at half of the fitted maximal effect. The gist of the method: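 Biochemical qHTS: compounds run as interplate titrations against purified firefly enzyme, with D-luciferin and ATP each at its KM concentration. Light output recorded by CCD imaging.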

The nature of assay [3]: qHTS assay to identify small molecule agonists of the constitutive androstane receptor (CAR) signaling pathway - cell viability counter screen (AID 1224836). Further: nearly all actives have a fitted effect of over 45% in size. The procedure, abridged: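 Cells were seeded and incubated 4 hrs. Compounds were added across 15 concentrations together with PK11195 at 0.75 uM final. Plates were incubated 23 hrs at 37 C. CellTiter-Fluor was added and fluorescence measured.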

Assay [4] can be described thus: qHTS assay to identify small molecule antagonists of the constitutive androstane receptor (CAR) signaling pathway - cell viability counter screen (AID 1224837). Further: nearly all actives have a fitted effect of over 45% in size. The procedure, abridged:
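Read-out: CellTiter-Fluor fluorescence after 23 hr at 37 C/5% CO2. Cells: HepG2 double-stable for hCAR and CYP2B6-2.2kb. Compounds tested at 15 concentrations in the presence of CITCO, final concentration 50 nM.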

The target in assay [5] is Nuclear receptor subfamily 1 group I member 3 (Homo sapiens) (UniProt Q14994). The experiment in a line: qHTS assay to identify small molecule antagonists of the constitutive androstane receptor (CAR) signaling pathway (AID 1224838).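 Further: HepG2 cells stably expressing hCAR with CYP2B6 luciferase reporter stimulated by CITCO; nearly all actives have a fitted effect of over 40% in size.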 The procedure, abridged: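 Read-out: ONE-Glo luciferase luminescence after 30 min at room temperature. HepG2-CYP2B6-hCAR double-stable cells, compounds in 15-point titration plus 50 nM CITCO final, 24 h at 37 C/5% CO2.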

Assay [6] has the same target. The experiment in a line: qHTS assay to identify small molecule agonists of the constitutive androstane receptor (CAR) signaling pathway (AID 1224839).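 Further: HepG2 cells stably carrying human CAR and a CYP2B6 luciferase reporter; nearly all actives have a fitted effect of over 15% in size.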 The procedure, abridged:
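Cells were plated and incubated 4 hrs, then dosed with compounds at 15 concentrations. PK11195 was added to 0.75 uM final. After 24 hrs at 37 C, luciferase luminescence was measured.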

A short description of assay [7]: qHTS assay to identify small molecule antagonists of the estrogen related receptor signaling pathway with the pleiotropic PPARgamma coactivator (PGC) from Tox21 10K library - cell viability counter screen (AID 1224840; active means well fitted cell-killing curve with a large enough effect in the repeat runs, not every such curve was filed as active; further: nearly all actives have a fitted effect of over 40% in size). The procedure, abridged:
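Fluorescence read-out of CellTiter-Fluor viability reagent, added after cells had been exposed to compound in DMSO for 17.5 h at 37 C; 30 min development at 37 C/5% CO2. Cells: PGC/ERR line, 2,000/well.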

Assay [8] in a line: qHTS assay to identify small molecule antagonists of the estrogen related receptor signaling pathway with the pleiotropic PPARgamma coactivator (PGC) from Tox21 10K library (AID 1224841; call rule not given here; further: actives are mostly falling curves and most rising ones were filed inactive; nearly all actives have a fitted effect of over 50% in size). The gist of the method: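 Luminescence read-out (One-Glo luciferase reagent, 30 min at room temperature) from PGC/ERR cells exposed to DMSO-dissolved test compounds for 18 h at 37 C; cells, 2,000 per well, had been preincubated 6 h before compound transfer.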

Assay [9] is described as follows: qHTS assay to identify small molecule agonists of the estrogen related receptor signaling pathway with the pleiotropic PPARgamma coactivator (PGC) from Tox21 10K library (AID 1224842). Further: nearly all actives have a fitted effect of over 15% in size. The procedure, abridged:
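PGC/ERR reporter cell line, 2,000 cells per well, incubated 6 h at 37 C before 23 nL compound in DMSO was added. After 18 h at 37 C, One-Glo luminescence read following 30 min at room temperature.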

The target of assay [10] is Thyrotropin receptor (Homo sapiens) (UniProt P16473). The experiment in a line: qHTS assay to identify small molecule agonists of the thyroid stimulating hormone receptor (TSHR) signaling pathway (AID 1224843; calls by dose curve; further: nearly all actives have a fitted effect of over 45% in size). The gist of the method:
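HEK293/TSHR, 800 cells/well; cpd 30 min RT; add cAMP-d2 + anti-cAMP-cryptate, 1 h RT; fluorescence read on plate reader. 15-pt titration, n=3.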

Assay [11] in a line: qHTS assay to identify small molecule agonists of the hypoxia (HIF-1) signaling pathway - cell viability counter screen (AID 1224844; calls by dose curve; further: nearly all actives have a fitted effect of over 50% in size). The gist of the method: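 CellTiter-Glo luminescence read-out, 30 min RT, taken in the same wells as the beta-lactamase HRE reporter assay; HRE-bla ME-180 cells, 0.5% dialyzed FBS, 17 hr compound treatment at 37C, 5% CO2.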
Assay [12] in a line: qHTS assay to identify small molecule agonists of H2AX (AID 1224845; active means well fitted activation curve with a large enough effect in the signal ratio in the repeat runs, not every such curve was filed as active; the % refers to the signal ratio). The gist of the method: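 Wild-type CHO-K1 cells, plated overnight, exposed 3hr at 37C to 15 concentrations (0.76% DMSO final). Lysed, then HTRF anti-pH2AX (S139) cryptate and anti-H2AX-d2 antibodies, 24 hr room temperature; 665/620 nm emission read.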
Assay [13] is described as follows: qHTS assay to identify small molecule agonists of the hypoxia (HIF-1) signaling pathway (AID 1224846; active means well fitted activation curve with a large enough effect in the signal ratio in the repeat runs, not every such curve was filed as active; the % refers to the signal ratio). The gist of the method: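 Beta-lactamase FRET read-out (CCF4-AM substrate) from ME-180 cells carrying an HRE-driven bla reporter, after 17 hrs compound exposure at 37C/5% CO2. Cells were seeded at 2,000 per well in 0.5% dialyzed FBS medium and preincubated 5 hrs.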

Assay [14] is described as follows: qHTS assay to identify small molecule agonists of H2AX - cell viability counter screen (AID 1224847; calls by dose curve; further: top concentration of the series differs between compounds; nearly all actives have a fitted effect of over 30% in size). The gist of the method:
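Cytotoxicity counter screen in wild-type CHO-K1 cells: a 3 hr compound treatment at 37C across 15 concentrations, followed by CellTiter-Glo luminescence to gauge viable cells.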

A short description of assay [15]: qHTS assay to identify small molecule antagonists of the estrogen related receptor (ERR) signaling pathway from Tox21 library (AID 1224848). Further: nearly all actives have a fitted effect of over 50% in size. The gist of the method:
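Compounds dissolved in DMSO are pin-transferred onto ERR reporter cells (2,000 per well) that have settled for 6 h at 37 C. Plates then incubate 18 h at 37 C before ONE-Glo luciferase reagent and a luminescence read 30 min later.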

Assay [16] can be described thus: qHTS assay to identify small molecule agonists of the estrogen related receptor (ERR) signaling pathway from Tox21 library (AID 1224849; calls by dose curve; further: nearly all actives have a fitted effect of over 15% in size). The settings on record: ERR reporter cell line, ONE-Glo luciferase, 18 h; at 92.4 µM (top of the series). The procedure, abridged: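 Luminescence readout (ONE-Glo, 30 min RT) after 18 h compound exposure at 37 C of NTP-supplied ERR reporter cells; cells were plated 6 h before compound addition by pin tool.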

Assay [17] can be described thus: qHTS RealTime-Glo MT Cell Viability Assay in HepG2 cells - 24 hour (AID 1224867). Further: nearly all actives have a fitted effect of over 50% in size. The gist of the method: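 HepG2 suspension premixed with RealTime-Glo reagents is plated at 600 cells per well and left 5 h at 37 C/5% CO2. Compounds in DMSO then go in, and bioluminescence reflecting viable cell number is recorded over 40 h.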
Assay [18] can be described thus: qHTS RealTime-Glo MT Cell Viability Assay in HEK293 cells - 32 hour (AID 1224868). The gist of the method: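 Reads taken at 0, 8, 16, 24, 32 and 40 h from the same wells. HEK293 cells (600/well) carried RealTime-Glo reagents from seeding, with compound added after a 5 h settle at 37 C.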
A short description of assay [19]: A CellTox Green Cytotoxicity Assay to monitor cytotoxicity in HEK293 cells - 0 hour (AID 1224869). Further: nearly all actives have a fitted effect of over 50% in size. The procedure, abridged:
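Read-out: fluorescence of a cell-impermeant cyanine dye staining DNA of dead cells, proportional to cytotoxicity. HEK293, 600 cells/well with reagent, compound (23 nL DMSO) added after 5 h; reads at 0, 8, 16, 24, 32, 40 h.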

The nature of assay [20]: qHTS RealTime-Glo MT Cell Viability Assay in HepG2 cells - 40 hour (AID 1224870). Further: nearly all actives have a fitted effect of over 50% in size. The procedure, abridged:
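HepG2 cells (600/well) mixed with RealTime-Glo MT reagent, settled 5 h at 37 C/5% CO2 before compound addition. Nonlytic NanoLuc luminescence from viable-cell prosubstrate reduction read repeatedly during 40 h treatment at 37 C.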

Values joined by “and” are separate entries in the source; they are usually repeats but may differ in a detail not shown here. Equal values may be shown once. Unmarked numbers belong to inactive results. Results filed as inconclusive are left out. Some structures have more than one record in an assay (separate samples or runs), and their calls can disagree. Active and inactive are the calls of the source. Unless noted, the call rests on the fitted dose curve; in most records, active means well fitted curve in the direction sought with a large enough effect in the repeat runs; inconclusive means weak or mixed curves; inactive means no such curve, though single readings can be large; an effect the other way counts as inactive or inconclusive.
On the % scale 0 is the no-effect control and ±100 the full control effect.

Luciferin 4-monooxygenase (Photinus pyralis), sequence (P08659 whole entry, looked up): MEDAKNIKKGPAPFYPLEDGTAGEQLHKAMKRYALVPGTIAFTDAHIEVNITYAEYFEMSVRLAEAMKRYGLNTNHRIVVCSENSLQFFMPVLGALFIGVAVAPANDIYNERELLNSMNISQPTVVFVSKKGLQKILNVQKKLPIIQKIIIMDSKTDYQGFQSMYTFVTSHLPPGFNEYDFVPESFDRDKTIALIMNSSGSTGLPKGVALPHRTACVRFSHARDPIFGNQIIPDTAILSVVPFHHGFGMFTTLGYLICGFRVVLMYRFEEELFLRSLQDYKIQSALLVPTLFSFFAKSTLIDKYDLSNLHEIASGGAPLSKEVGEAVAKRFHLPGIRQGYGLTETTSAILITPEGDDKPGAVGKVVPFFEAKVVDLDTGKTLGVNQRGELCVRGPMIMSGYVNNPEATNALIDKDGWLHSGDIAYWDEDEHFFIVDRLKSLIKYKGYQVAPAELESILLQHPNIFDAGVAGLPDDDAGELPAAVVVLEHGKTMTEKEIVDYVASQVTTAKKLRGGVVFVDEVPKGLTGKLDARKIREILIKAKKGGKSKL
Nuclear receptor subfamily 1 group I member 3 (Homo sapiens), sequence (Q14994 whole entry, looked up): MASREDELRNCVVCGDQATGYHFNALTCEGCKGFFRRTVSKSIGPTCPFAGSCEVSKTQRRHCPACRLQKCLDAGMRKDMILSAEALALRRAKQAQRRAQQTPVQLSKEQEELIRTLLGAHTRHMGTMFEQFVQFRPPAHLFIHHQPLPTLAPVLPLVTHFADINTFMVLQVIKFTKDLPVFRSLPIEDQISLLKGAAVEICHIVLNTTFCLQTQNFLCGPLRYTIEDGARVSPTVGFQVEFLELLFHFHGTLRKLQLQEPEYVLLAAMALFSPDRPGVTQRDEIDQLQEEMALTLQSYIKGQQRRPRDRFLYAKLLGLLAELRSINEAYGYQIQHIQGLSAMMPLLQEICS
Thyrotropin receptor (Homo sapiens), sequence (P16473 whole entry, looked up): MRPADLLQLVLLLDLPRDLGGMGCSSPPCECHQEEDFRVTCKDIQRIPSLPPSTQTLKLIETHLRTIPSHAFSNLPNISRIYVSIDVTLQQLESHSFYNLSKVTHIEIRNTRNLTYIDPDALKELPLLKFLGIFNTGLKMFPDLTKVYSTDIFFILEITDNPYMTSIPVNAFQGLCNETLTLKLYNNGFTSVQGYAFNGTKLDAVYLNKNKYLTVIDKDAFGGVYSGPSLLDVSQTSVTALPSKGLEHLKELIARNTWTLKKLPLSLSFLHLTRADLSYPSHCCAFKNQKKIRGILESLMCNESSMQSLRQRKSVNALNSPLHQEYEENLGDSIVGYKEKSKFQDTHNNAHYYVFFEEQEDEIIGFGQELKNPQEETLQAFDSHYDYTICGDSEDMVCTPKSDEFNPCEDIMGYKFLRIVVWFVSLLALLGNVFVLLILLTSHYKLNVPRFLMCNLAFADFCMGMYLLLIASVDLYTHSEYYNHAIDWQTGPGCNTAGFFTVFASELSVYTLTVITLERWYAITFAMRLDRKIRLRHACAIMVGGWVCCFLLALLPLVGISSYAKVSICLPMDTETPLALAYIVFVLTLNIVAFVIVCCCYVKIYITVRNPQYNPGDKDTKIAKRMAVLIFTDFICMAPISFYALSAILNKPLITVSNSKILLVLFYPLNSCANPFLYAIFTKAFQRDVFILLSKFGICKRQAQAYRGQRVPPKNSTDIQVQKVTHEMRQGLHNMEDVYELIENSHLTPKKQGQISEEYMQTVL

For the compound `OB(O)O`, the Potency entry in assay [1], in [2], in assay [3], in assay [4], in assay [5] and in assay [6] was “inactive” in each case. The Potency entry in [7], in [8], in assay [9], in assay [10], in [11] and in assay [12] was “inactive” throughout. The Potency result in assay [14], in [15], in assay [17], in assay [18], in assay [19] and in [20] was “inactive” throughout. For the same compound, the outcome in assay [13] was inactive. Moreover, the activity change, positive = activation in [16] is 4.58% and 4.55%.
As to `CCCCCCCCCCCC(=O)N(C)CC(=O)O`, the Potency result in assay [1], in [3], in assay [4], in [7], in [10] and in assay [12] was “inactive” in each case. In addition, the Potency entry in assay [14], in assay [17], in assay [18], in [19] and in assay [20] was “inactive” throughout. The Potency in assay [2] was 77.2 µM (active). Also, in assay [2], the activity change, negative = inhibition is 1.62% [at 10.5 µM]. The activity change, negative = cytotoxicity in assay [11] is 0.126% [at 6.97 µM]. The result in assay [13] was inactive.
As to `O=C(O)Cc1c[nH]c2ccccc12`, the Potency entry in assay [1], in assay [2], in [3], in assay [4], in [5] and in assay [6] was “inactive” in each case. In addition, the Potency entry in assay [7], in assay [8], in assay [9], in [10], in [11] and in assay [12] was “inactive” in each case. Also, the Potency result in assay [14], in [15], in assay [17], in assay [18], in [19] and in assay [20] was “inactive” throughout. The compound was classed as inactive in assay [13]. Further, the activity change, positive = activation in assay [16] was 5.71% and 6.87%.
As to `CCOC(=O)c1ccc(O)cc1`, the Potency result in assay [1], in assay [2], in assay [3], in assay [4], in assay [5] and in assay [6] was “inactive” each time. Also, the Potency result in [7], in assay [10], in assay [11], in assay [12], in assay [14] and in assay [17] was “inactive” throughout. In addition, the Potency result in assay [18], in [19] and in assay [20] was “inactive” each time. In addition, the result in assay [13] was inactive.
For `Cc1ccc(Cl)cc1`, the Potency result in [1], in assay [2], in assay [3], in assay [4], in assay [5] and in assay [6] was “inactive” throughout. Besides, the Potency entry in assay [7], in assay [10], in assay [11], in [12], in [14] and in assay [17] was “inactive” each time. The Potency entry in assay [18], in assay [19] and in [20] was “inactive” in each case. The outcome in [13] was inactive.
Consider `CCCCCNCCCCC`, for which the Potency result in [1], in assay [2], in [3], in [4], in assay [5] and in assay [6] was “inactive” each time. Further, the Potency entry in assay [7], in assay [10], in [11], in assay [12], in assay [14] and in assay [17] was “inactive” in each case. Moreover, the Potency entry in [18], in assay [19] and in assay [20] was “inactive” each time. Moreover, the compound was called inactive in [13].
Turning to `CC(COCC(C)OC(=O)c1ccccc1)OC(=O)c1ccccc1` (stereo not given), the Potency result in [1], in assay [2], in assay [3], in assay [4], in assay [5] and in [6] was “inactive” throughout. The Potency entry in assay [7], in assay [8], in assay [9], in [11], in assay [12] and in assay [14] was “inactive” throughout. In addition, the Potency entry in [15], in assay [17], in [19] and in assay [20] was “inactive” throughout. Also, in assay [13], the outcome was inactive. Moreover, in assay [16], the activity change, positive = activation was -2.03% and -5.66%.
`CCCCCC(C)=O`: the Potency entry in assay [1], in assay [2], in assay [3], in assay [4], in assay [5] and in assay [6] was “inactive” throughout. For the same compound, the Potency result in assay [7], in [8], in assay [9], in [11], in [12] and in assay [14] was “inactive” in each case. Also, the Potency entry in [15], in assay [17], in assay [18], in assay [19] and in assay [20] was “inactive” each time. Further, in [13], the compound was called inactive. In addition, the activity change, positive = activation in assay [16] is 9.83% and 4.6%.
